Screening data from PubChem BioAssay.
ULK1 primary – human ULK1 kinase inhibition, primary screen; O75385; AlphaScreen Atg13 phosphorylation by ULK1, luminescence; inhibition, % at 5.96 µM; actives 1.9% (n = 30,000); AID 1259251; in the data active = inhibition above about 43%
Target sequence (O75385 whole entry, looked up): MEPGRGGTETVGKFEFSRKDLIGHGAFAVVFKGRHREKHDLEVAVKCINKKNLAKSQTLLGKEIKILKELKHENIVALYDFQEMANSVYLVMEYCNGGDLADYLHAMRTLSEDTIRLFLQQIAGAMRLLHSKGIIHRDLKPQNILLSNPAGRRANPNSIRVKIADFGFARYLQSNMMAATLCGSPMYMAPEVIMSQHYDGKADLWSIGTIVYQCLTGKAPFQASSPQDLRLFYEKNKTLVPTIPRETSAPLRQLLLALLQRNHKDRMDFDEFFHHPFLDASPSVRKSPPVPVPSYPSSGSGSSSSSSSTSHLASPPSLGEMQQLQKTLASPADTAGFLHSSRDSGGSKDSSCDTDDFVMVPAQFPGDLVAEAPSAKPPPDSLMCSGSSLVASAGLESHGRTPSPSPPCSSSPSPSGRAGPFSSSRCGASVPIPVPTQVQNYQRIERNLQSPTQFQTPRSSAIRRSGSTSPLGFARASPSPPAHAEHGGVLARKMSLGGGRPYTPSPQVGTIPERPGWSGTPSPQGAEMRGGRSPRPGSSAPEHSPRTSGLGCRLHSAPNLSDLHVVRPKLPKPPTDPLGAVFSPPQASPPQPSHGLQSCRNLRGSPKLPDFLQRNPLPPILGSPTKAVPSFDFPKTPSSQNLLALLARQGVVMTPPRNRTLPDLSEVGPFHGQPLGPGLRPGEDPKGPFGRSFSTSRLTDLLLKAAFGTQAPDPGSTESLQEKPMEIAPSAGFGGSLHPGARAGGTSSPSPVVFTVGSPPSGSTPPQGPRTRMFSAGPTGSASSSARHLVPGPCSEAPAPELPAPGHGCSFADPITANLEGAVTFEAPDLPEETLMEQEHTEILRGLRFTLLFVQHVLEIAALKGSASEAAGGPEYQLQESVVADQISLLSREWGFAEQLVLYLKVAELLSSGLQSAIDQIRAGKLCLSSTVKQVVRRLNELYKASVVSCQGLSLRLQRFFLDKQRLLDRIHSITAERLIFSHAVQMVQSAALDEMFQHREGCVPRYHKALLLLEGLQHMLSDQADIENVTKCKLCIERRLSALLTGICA
ASK1 inh – inhibitors of human ASK1 kinase; AlphaScreen MKK6 phosphorylation by ASK1, luminescence; actives 0.99% (n = 22,000); inhibition, % at 7.44 µM; Q99683; in the data active = inhibition above about 35%
Numbers stand for hits; i = inactive; nt = not tested or not shown. The list is not random: actives were taken first. Their share in the collection is about 2.5%.

SMILES	ULK1 primary	ASK1 inh
CCN(CC)C(=O)C1CCCN(c2nc(Nc3ccc(N4CCOCC4)cc3)c3ncn(CCN4CCCC4=O)c3n2)C1 (stereo not given)	i	i
CC(C)N(CCNc1nc(Nc2ccncn2)nc2c1ncn2-c1ccccc1)C(C)C	i	i
c1ccc(CN2CCC(Nc3nc(Nc4ccc(N5CCOCC5)cc4)nc4c3ncn4-c3ccccc3)CC2)cc1	i	i
COc1ccc(CCNc2cc(C)nc(Oc3ccccc3)n2)cc1	i	i
COc1ccc(Nc2cc(-c3ccncc3)nc(-c3ccccn3)n2)cc1	i	nt
Cc1n[nH]c(C)c1-c1ccc2nc(C(C)C)[nH]c(=O)c2c1	60	i
Cc1cnc(Nc2ccc3ncccc3c2)nc1NCCc1ccc(O)cc1	51	i
CCN(CC)c1nc(Nc2ccc(N3CCOCC3)cc2)nc(N2CCC(N3CCOCC3)CC2)n1	i	i
Fc1cc(-c2nc(Nc3ccc(Cn4ccnc4)cc3)ncc2F)cc(N2CCOCC2)c1	i	i
CCNc1nc(NCCCN2CCCC2=O)c2ncn(C3CCCCC3)c2n1	i	i
COc1cc(Nc2nc(-c3csc4ccccc34)nc3c2ncn3C(C)C)cc(OC)c1OC	i	i
CC(C)N(CCNC(=O)C1CCN(c2ccc(N3CCCC3CO)nn2)CC1)C(C)C (stereo not given)	55.6	i
COc1ccc(-c2cc(NC3CCN(Cc4ccccc4)CC3)nc(N)n2)cn1	i	i
O=C(Cc1ccccc1)Nc1cnn(-c2cccc(C(=O)Nc3cccc(CN4CCCCC4)c3)c2)c1	i	i
c1ccc(OCCNc2nc(Nc3ccc(N4CCOCC4)cc3)nc3nc[nH]c23)cc1	69.0	i
CC(=O)Nc1ccc(NC(=O)c2ccnc(-c3ccc(C(=O)NC4CC4)cc3)c2)cc1	44.2	i
O=C1CCCN1CCn1cnc2c(NCc3nc4ccccc4[nH]3)nc(Nc3ccc(C(F)(F)F)cc3)nc21	i	i
Nc1n[nH]c2c(Br)cc(NC(=O)C3COc4ccccc4O3)cc12 (stereo not given)	58	i
CC(C)n1c(Nc2ccccc2)nc2c(NC3CCN(Cc4ccccc4)CC3)ncnc21	i	i
Cc1cc(Nc2ccccc2)nc(N2CCN(Cc3ccc4c(c3)OCO4)CC2)n1	i	i
O=C(NC1CC1)c1ccc2nc(-c3ccc4[nH]ccc4c3)sc2c1	i	i
Cc1cc(NC2CC2)nc(N2CCC(N3CCOCC3)CC2)n1	i	i
COc1cc2nc(Nc3ccccn3)nc(Nc3ccc(N4CCOCC4)cc3)c2cc1OC	i	i
Cc1ncn(-c2ccc(Nc3ncc4cccc(-c5nc6ccccc6s5)c4n3)cc2)n1	i	i
O=c1c(O)c(-c2ccc(O)c(O)c2)oc2cc(O)cc(O)c12	46.1	nt
SMILES	ULK1 primary	ASK1 inh
Cc1ncn(-c2ccc(Nc3ncc4cccc(-c5cnn(CCN6CCOCC6)c5)c4n3)cc2)n1	63	i
Cc1ncn(-c2ccc(Nc3ncc4cccc(-c5ccccn5)c4n3)cc2)n1	53	i
N#Cc1ccc(Nc2nccc(-c3cncc(N4CCOCC4)c3)n2)cc1	i	i
O=C(Nc1ccc(N2CCOCC2)cc1)c1cnc(NCCN2CCOCC2)s1	i	i
CC(C)n1cnc2c(NCc3nc4ccccc4[nH]3)nc(Nc3ccc4ncccc4c3)nc21	45.1	i
FC(F)(F)c1ccc(Nc2nccc(Nc3ccc4c(c3)OCO4)n2)cc1	i	i
CN(C)CCNc1onc(-c2ccnc(Nc3ccc(N4CCOCC4)cc3)c2)c1-c1ccc(F)cc1	i	i
O=C(Cc1cn(-c2ccc(N3CCN(Cc4ccc5c(c4)OCO5)CC3)nn2)c2ccccc12)Nc1ccccc1	i	i
CC(=O)Nc1ccc(Nc2nc(Nc3cccc(N(C)C)c3)nc3c2ncn3Cc2ccc(C(F)(F)F)cc2)cc1	i	i
O=C(Nc1ccc(N2CCOCC2)cc1)c1cc(N2CCc3ccccc3C2)nc2ccccc12	50	i
COc1cc(Nc2cccc(C(N)=O)c2)cc(OC)c1OC	i	i
COc1cc(NC(=O)C(N)c2ccc(Cl)cc2)c(F)cc1-c1cn[nH]c1 (stereo not given)	64.8	i
CCNc1ncc(C(=O)NCCO)s1	i	i
CN1C(=O)Cc2cc(NS(=O)(=O)Cc3ccccc3Cl)ccc21	i	nt
Cc1ccc(C(=O)N2CCC(Nc3cccc4cncc(C)c34)CC2)cc1F	i	i
Fc1cc(-c2nc(Nc3ccc(CN4CCCCC4)cc3)ncc2F)cc(N2CCOCC2)c1	44	i
O=C(O)c1c(Cl)c(Cl)c(Cl)c(Cl)c1-c1c2cc(I)c(=O)c(I)c-2oc2c(I)c(O)c(I)cc12	45	nt
COc1ccc(CCNC(=O)c2ccc3nc(-c4cccc(C(C)=O)c4)sc3c2)cc1	i	i
CC(=O)Nc1ccc(Nc2nc(N3CCN(Cc4ccc5c(c4)OCO5)CC3)nc3c2ncn3-c2ccsc2)cc1	i	i
OC1CCN(c2ccc(Nc3nccc(-c4cc(F)cc(N5CCOCC5)c4)n3)cc2)CC1	45	i
Cc1ncn(-c2ccc(Nc3ncc4cccc(-c5cn[nH]c5)c4n3)cc2)n1	44	i
COc1nc(Nc2ccc(Oc3ccccc3)cc2)nc(-c2cccc(N)c2)n1	i	i
Cn1cnnc1-c1ccc(Nc2nccc(-c3cc(C#N)cc(N4CCOCC4)c3)n2)cc1	i	i
CN1CCN(c2ccc(-c3ncc(C(=O)NCCOc4ccccc4)s3)cc2)CC1	i	i
COc1ccc(CCNC(=O)c2ccnc(Nc3ccc4ncccc4c3)c2)cc1	i	i
SMILES	ULK1 primary	ASK1 inh
O=C(CCl)Nc1nc(-c2ccc(Br)cc2)cs1	45	nt
COc1ccc(-c2cncc3ccc(C(=O)NCc4ccccc4)nc23)cc1	i	nt
COc1cc(/C=N/Nc2nncn2/N=C/c2ccc(O)c(OC)c2)ccc1O	51	nt
CC(=O)N1CCC(N(C(=O)c2ccc(C(F)(F)F)nc2)C2CC2)CC1	i	nt
N#Cc1cc(-c2ccnc(Nc3ccc(-n4cnc(N5CCOCC5)n4)cc3)n2)cc(N2CCCC(O)C2)c1 (stereo not given)	i	i
COc1ccc(-c2ccc(Nc3nccc(-c4cc(C#N)cc(N5CCOCC5)c4)n3)cc2)cn1	i	i
O=C(Nc1ccc(N2CCOCC2)cc1)c1cc(NCCCN2CCCC2=O)nc2ccccc12	51	i
FC(F)(F)c1ccc(Cn2cnc3c(NCCN4CCOCC4)nc(N4CCN(Cc5ccc6c(c5)OCO6)CC4)nc32)cc1	i	i
Cc1ccc(-c2ncn(-c3ccc(Nc4cc(-c5ccn(C)n5)c(Cl)cn4)cc3)n2)cn1	i	i
COc1ccccc1OCc1nc2ccc(-c3ccnc(N)n3)cc2[nH]1	47.6	i
CCOC(=O)C(N)Cc1ccc(O)c(O)c1 (stereo not given)	66	nt
CCNc1cc(NCCCN2CCCC2=O)nc(N)n1	i	i
Fc1cc(-c2nc(Nc3cccc(Cn4ccnc4)c3)ncc2F)cc(N2CCOCC2)c1	79	i
Cc1cnc(Nc2cccc(N(C)C)c2)nc1Nc1ccc(N2CCOCC2)cc1	i	i
c1ccc2c(-c3nc4ncnc(Nc5ccc(N6CCOCC6)cc5)c4[nH]3)csc2c1	i	i
C#CC1(OCC(O)CN2CCN(c3ccc(F)cc3)CC2)CCCCC1 (stereo not given)	i	nt
O=C(Cc1ccccc1)Nc1cc(-c2ccnc(Nc3ccc(N4CCOCC4)cc3)c2)nn1CCc1ccccc1	i	i
Cc1nc(C)n(-c2ccc(Nc3cc4cc(-c5cn[nH]c5)ccc4cn3)cc2)n1	81.2	i
FC(F)(F)c1cccc(CNc2nc(Nc3cccnc3)nc3c2ncn3-c2ccccc2)c1	i	i
CN(C)S(=O)(=O)Nc1ccc(-c2ccnc(Nc3ccc(S(N)(=O)=O)cc3)n2)cc1	48	i
CC(C)n1cnc2c(Nc3ccccc3)nc(Nc3ccncc3)nc21	45.9	i
Clc1cc(N2CCN(c3ccccc3)CC2)c(Cl)nn1	i	nt
